From the supplement of paper PMC12669032
Where “and” joins values, the source holds several entries; their conditions need not be identical. Identical values can stand only once.

Assays:
Test in all cases: growth AUC relative to DMSO control (median of replicates) (fraction); higher = more growth (less inhibition), active = hit call of the paper
Conditions in all cases: 20 µM; 24 h;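 active = AUC reduced over 20% with Padj below 0.05 in at least 2 of 3 replicates; inactive = otherwise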
Akkermansia muciniphila = tested on: Akkermansia muciniphila
How it was run: (§1)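 Area under the growth curve was normalised to the plate median of solvent-only wells, or to row and column medians on the industrial chemical plate. Growth curves came from anaerobic gut bacterial monocultures in mGAM at 37 °C, seeded at OD600 0.05 with 20 µM compound (1% DMSO), and read at OD600 hourly for 24 h with the minimum OD set to 0. The value is the median of three biological replicates grown on separate days.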

Bacteroides caccae = tested on: Bacteroides caccae
How it was run: as §1

Bacteroides clarus = tested on: Bacteroides clarus
How it was run: as §1

Bacteroides dorei = tested on: Bacteroides dorei
How it was run: as §1

Bacteroides stercoris = tested on: Bacteroides stercoris
How it was run: as §1

[1] = tested on: Bacteroides thetaiotaomicron
How it was run: as §1

Bacteroides uniformis = tested on: Bacteroides uniformis
How it was run: as §1

[2] = tested on: Bifidobacterium longum subsp. longum
How it was run: as §1

Clostridium difficile = tested on: Clostridium difficile
How it was run: as §1

Collinsella aerofaciens = tested on: Collinsella aerofaciens
How it was run: as §1

Coprococcus comes = tested on: Coprococcus comes
How it was run: as §1

Escherichia coli ED1a = tested on: Escherichia coli ED1a
How it was run: as §1

Escherichia coli IAI1 = tested on: Escherichia coli IAI1
How it was run: as §1

Eubacterium rectale = tested on: Eubacterium rectale
How it was run: as §1

[3] = tested on: Fusobacterium nucleatum subsp. animalis
How it was run: as §1

Lactobacillus gasseri = tested on: Lactobacillus gasseri
How it was run: as §1

Lactobacillus paracasei = tested on: Lactobacillus paracasei
How it was run: as §1

Odoribacter splanchnicus = tested on: Odoribacter splanchnicus
How it was run: as §1

[4] = tested on: Parabacteroides distasonis
How it was run: as §1

Parabacteroides merdae = tested on: Parabacteroides merdae
How it was run: as §1

Measured: growth AUC

CC(C)=CC1C(C(=O)OCN2C(=O)C3=C(CCCC3)C2=O)C1(C)C (stereo not given)
inactive: Akkermansia muciniphila 0.932 | Bacteroides caccae 0.916 | Bacteroides clarus 0.924 | Bacteroides dorei 0.976 | Bacteroides stercoris 0.877 | [1] 0.965 | Bacteroides uniformis 0.97 | [2] 0.741 | Clostridium difficile 0.959 | Collinsella aerofaciens 0.955 | Coprococcus comes 0.953 | Escherichia coli ED1a 0.995 | Escherichia coli IAI1 0.97 | Eubacterium rectale 0.938 | [3] 0.85 | Lactobacillus gasseri 0.993 | Lactobacillus paracasei 0.918 | Odoribacter splanchnicus 0.963 | [4] 0.935 | Parabacteroides merdae 0.972

CC(Oc1ccc(Oc2nc3ccc(Cl)cc3o2)cc1)C(=O)O (racemic)
inactive: Akkermansia muciniphila 0.992 | Bacteroides caccae 1.05 | Bacteroides clarus 0.995 | Bacteroides dorei 0.996 | Bacteroides stercoris 1.25 | [1] 0.996 | Bacteroides uniformis 0.962 | [2] 1.03 | Clostridium difficile 0.987 | Collinsella aerofaciens 1.03 | Coprococcus comes 1.05 | Escherichia coli ED1a 1.02 | Escherichia coli IAI1 0.997 | Eubacterium rectale 1.03 | [3] 1.12 | Lactobacillus gasseri 1.04 | Lactobacillus paracasei 1.07 | Odoribacter splanchnicus 0.923 | [4] 1.04 | Parabacteroides merdae 0.97

CCOP(=S)(OCC)SCSc1ccc(Cl)cc1
inactive: Akkermansia muciniphila 1.04 | Bacteroides caccae 0.954 | Bacteroides clarus 0.972 | Bacteroides dorei 0.984 | Bacteroides stercoris 1.09 | [1] 0.987 | Bacteroides uniformis 0.943 | [2] 1.03 | Clostridium difficile 1 | Collinsella aerofaciens 0.963 | Coprococcus comes 0.975 | Escherichia coli ED1a 0.986 | Escherichia coli IAI1 0.964 | Eubacterium rectale 0.909 | [3] 1.07 | Lactobacillus gasseri 0.884 | Lactobacillus paracasei 1 | Odoribacter splanchnicus 1.06 | [4] 0.911 | Parabacteroides merdae 0.977

COC(=O)/C=C(/C)OP(=O)(OC)OC
inactive: Akkermansia muciniphila 1.05 and 1.08 | Bacteroides caccae 0.952 and 0.906 | Bacteroides clarus 1.02 and 1.08 | Bacteroides dorei 0.879 and 1.01 | Bacteroides stercoris 0.938 and 1.2 | [1] 0.992 and 0.984 | Bacteroides uniformis 0.981 and 0.997 | [2] 1 and 1.06 | Clostridium difficile 0.956 and 1.01 | Collinsella aerofaciens 0.959 and 0.989 | Coprococcus comes 1.02 and 1.04 | Escherichia coli ED1a 1.01 and 1.05 | Escherichia coli IAI1 0.997 and 1.04 | Eubacterium rectale 1.03 and 1.05 | [3] 1.03 and 1.22 | Lactobacillus gasseri 0.973 and 1.01 | Lactobacillus paracasei 0.956 and 1.04 | Odoribacter splanchnicus 1.09 and 0.835 | [4] 0.972 and 0.999 | Parabacteroides merdae 1 and 1.05

COC(C)(C)CCCC(C)C/C=C/C(C)=C/C(=O)OC(C)C (stereo not given)
inactive: Akkermansia muciniphila 0.867 | Bacteroides caccae 1 | Bacteroides clarus 0.989 | Bacteroides dorei 0.996 | Bacteroides stercoris 1.03 | [1] 0.981 | Bacteroides uniformis 0.963 | [2] 0.987 | Clostridium difficile 1.02 | Collinsella aerofaciens 1.04 | Coprococcus comes 1.01 | Escherichia coli ED1a 1.01 | Escherichia coli IAI1 1 | Eubacterium rectale 0.831 | [3] 1 | Lactobacillus gasseri 1.04 | Lactobacillus paracasei 1.04 | Odoribacter splanchnicus 0.999 | [4] 1 | Parabacteroides merdae 1

CNC(=O)N(C)c1nc2ccccc2s1
inactive: Akkermansia muciniphila 0.902 | Bacteroides caccae 1.02 | Bacteroides clarus 0.991 | Bacteroides dorei 1 | Bacteroides stercoris 0.998 | [1] 0.999 | Bacteroides uniformis 0.991 | [2] 0.936 | Clostridium difficile 0.978 | Collinsella aerofaciens 0.995 | Coprococcus comes 0.992 | Escherichia coli ED1a 0.999 | Escherichia coli IAI1 0.991 | Eubacterium rectale 0.958 | [3] 0.971 | Lactobacillus gasseri 0.994 | Lactobacillus paracasei 0.949 | Odoribacter splanchnicus 0.988 | [4] 0.972 | Parabacteroides merdae 1.02

CCCOCCN(C(=O)CCl)c1c(CC)cccc1CC
inactive: Akkermansia muciniphila 1.11 | Bacteroides caccae 0.979 | Bacteroides clarus 0.981 | Bacteroides dorei 0.976 | Bacteroides stercoris 0.919 | [1] 0.95 | Bacteroides uniformis 0.895 | [2] 1.05 | Clostridium difficile 0.971 | Collinsella aerofaciens 0.972 | Coprococcus comes 0.988 | Escherichia coli ED1a 0.963 | Escherichia coli IAI1 0.985 | Eubacterium rectale 1.02 | [3] 0.945 | Lactobacillus gasseri 0.927 | Lactobacillus paracasei 1.12 | Odoribacter splanchnicus 1.02 | [4] 0.848 | Parabacteroides merdae 0.942

COc1ccc(/C(=C/C(=O)N2CCOCC2)c2ccc(Cl)cc2)cc1OC
inactive: Akkermansia muciniphila 1.1 | Bacteroides caccae 0.962 | Bacteroides clarus 1 | Bacteroides dorei 0.93 | Bacteroides stercoris 1.33 | [1] 0.978 | Bacteroides uniformis 0.954 | [2] 1.04 | Clostridium difficile 0.932 | Collinsella aerofaciens 0.93 | Coprococcus comes 0.985 | Escherichia coli ED1a 1.01 | Escherichia coli IAI1 1.02 | Eubacterium rectale 1.12 | [3] 1.06 | Lactobacillus gasseri 0.961 | Lactobacillus paracasei 1.06 | Odoribacter splanchnicus 0.823 | [4] 0.993 | Parabacteroides merdae 0.993

CCSC(C)CC1CC(=O)C(/C(CC)=N/OC/C=C/Cl)=C(O)C1 (mixture of isomers)
inactive: Akkermansia muciniphila 1.13 | Bacteroides caccae 1.05 | Bacteroides clarus 1.03 | Bacteroides dorei 1.01 | Bacteroides stercoris 1.11 | [1] 1.01 | Bacteroides uniformis 1.02 | [2] 1.01 | Clostridium difficile 1.04 | Collinsella aerofaciens 1.04 | Coprococcus comes 1.06 | Escherichia coli ED1a 1.03 | Escherichia coli IAI1 1.01 | Eubacterium rectale 1.03 | [3] 1.1 | Lactobacillus gasseri 0.865 | Lactobacillus paracasei 1.06 | Odoribacter splanchnicus 1.02 | [4] 0.958 | Parabacteroides merdae 1.02

C=C(C)[C@H]1Cc2c(ccc3c2O[C@@H]2COc4cc(OC)c(OC)cc4[C@@H]2C3=O)O1
inactive: Akkermansia muciniphila 1.07 | Bacteroides caccae 0.985 | Bacteroides clarus 0.897 | Bacteroides dorei 0.947 | Bacteroides stercoris 0.735 | [1] 0.965 | Bacteroides uniformis 0.813 | [2] 1 | Clostridium difficile 1.03 | Collinsella aerofaciens 0.987 | Coprococcus comes 0.986 | Escherichia coli ED1a 1 | Escherichia coli IAI1 1.01 | Eubacterium rectale 0.973 | [3] 1.06 | Lactobacillus gasseri 0.878 | Lactobacillus paracasei 0.954 | Odoribacter splanchnicus 0.917 | [4] 0.935 | Parabacteroides merdae 0.94

Cc1ccc(-c2c(Cl)nc(C#N)n2S(=O)(=O)N(C)C)cc1
active: Bacteroides uniformis 0.639 | [4] 0.551
inactive: Akkermansia muciniphila 0.913 | Bacteroides caccae 0.844 | Bacteroides clarus 0.817 | Bacteroides dorei 0.904 | Bacteroides stercoris 0.931 | [1] 0.906 | [2] 1.03 | Clostridium difficile 0.96 | Collinsella aerofaciens 1.02 | Coprococcus comes 1.03 | Escherichia coli ED1a 0.944 | Escherichia coli IAI1 1.02 | Eubacterium rectale 0.992 | [3] 1.09 | Lactobacillus gasseri 1 | Lactobacillus paracasei 1.03 | Odoribacter splanchnicus 0.989 | Parabacteroides merdae 0.818

Clc1cc(Cl)nc(-c2ccccc2)n1
inactive: Akkermansia muciniphila 1.12 | Bacteroides caccae 0.877 | Bacteroides clarus 0.99 | Bacteroides dorei 0.995 | Bacteroides stercoris 1 | [1] 0.971 | Bacteroides uniformis 0.956 | [2] 1.09 | Clostridium difficile 0.956 | Collinsella aerofaciens 0.927 | Coprococcus comes 1.02 | Escherichia coli ED1a 1.01 | Escherichia coli IAI1 0.997 | Eubacterium rectale 1.06 | [3] 1.08 | Lactobacillus gasseri 0.883 | Lactobacillus paracasei 1 | Odoribacter splanchnicus 1.02 | [4] 0.991 | Parabacteroides merdae 0.965

Nc1nc(N)nc(N)n1
active: Bacteroides stercoris 0.792 | Odoribacter splanchnicus 0.119
inactive: Akkermansia muciniphila 0.956 | Bacteroides caccae 1.02 | Bacteroides clarus 0.881 | Bacteroides dorei 1.03 | [1] 0.968 | Bacteroides uniformis 0.972 | [2] 1.15 | Clostridium difficile 0.989 | Collinsella aerofaciens 1.03 | Coprococcus comes 0.978 | Escherichia coli ED1a 0.991 | Escherichia coli IAI1 1.02 | Eubacterium rectale 0.944 | [3] 1 | Lactobacillus gasseri 1.01 | Lactobacillus paracasei 1.05 | [4] 1.23 | Parabacteroides merdae 0.981

CN/C(=N\[N+](=O)[O-])NCc1cnc(Cl)s1
inactive: Akkermansia muciniphila 0.906 | Bacteroides caccae 0.93 | Bacteroides clarus 1.02 | Bacteroides dorei 1.03 | Bacteroides stercoris 1.17 | [1] 1 | Bacteroides uniformis 1 | [2] 1.03 | Clostridium difficile 0.979 | Collinsella aerofaciens 0.988 | Coprococcus comes 1.01 | Escherichia coli ED1a 1.02 | Escherichia coli IAI1 1 | Eubacterium rectale 1.07 | [3] 1.09 | Lactobacillus gasseri 0.959 | Lactobacillus paracasei 1 | Odoribacter splanchnicus 1.02 | [4] 0.965 | Parabacteroides merdae 0.975
